MCF10A rerep = A quantitative high throughput screen for small molecules that induce DNA re-replication in MCF 10a normal breast cells | MCF 10A DNA re-replication, Hoechst nuclear intensity, 48 h | Potency, µM (titrated, usually from 46.1 µM), inactives show at the highest dose activity, positive = re-replication, most hits filed as activators | 350,000 tested, 2.9% active | AID 624296, 2012; further: potency means the concentration at half of the fitted maximal effect; % of control where 0% means no effect; nearly all actives have a fitted effect of over 50% in size
Giardia killer = Small Molecules that selectively kill Giardia lamblia: qHTS; Giardia lamblia trophozoite viability; activity change, % at 7.66 µM, hits read low; 340,000 tested, 0.15% active; AID 540267, 2011; in the data active means activity change below about -80%; inconclusive means between about -30% and that limit;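 further: parasites exposed to compound for two days anaerobically before the ATP read; on the % scale 0 is the no-effect control and ±100 the full control effect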
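Giardia trophozoites, 100 cells per well, were exposed to compounds for 48 hrs at 37 deg C under anaerobic conditions; viability was then read as ATP content by bioluminescence after 15-30 min at room temperature.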
RORgamma inh = qHTS for inhibitors of ROR gamma transcriptional activity; Drosophila S2 Gal4-RORgamma UAS-luciferase reporter, 20 h; 310,000 tested, 5.4% active; Potency, µM (series often up to 53.6 µM), without a hit: at the top dose activity change, negative = inhibition, actives largely listed as inhibitors; AID 2551, 2010; further: potency means the concentration at half of the fitted maximal effect; on the % scale 0 is the no-effect control and ±100 the full control effect; nearly all actives have a fitted effect of over 60% in size
Target sequence (P51450 whole entry, looked up, the tested form may be a part): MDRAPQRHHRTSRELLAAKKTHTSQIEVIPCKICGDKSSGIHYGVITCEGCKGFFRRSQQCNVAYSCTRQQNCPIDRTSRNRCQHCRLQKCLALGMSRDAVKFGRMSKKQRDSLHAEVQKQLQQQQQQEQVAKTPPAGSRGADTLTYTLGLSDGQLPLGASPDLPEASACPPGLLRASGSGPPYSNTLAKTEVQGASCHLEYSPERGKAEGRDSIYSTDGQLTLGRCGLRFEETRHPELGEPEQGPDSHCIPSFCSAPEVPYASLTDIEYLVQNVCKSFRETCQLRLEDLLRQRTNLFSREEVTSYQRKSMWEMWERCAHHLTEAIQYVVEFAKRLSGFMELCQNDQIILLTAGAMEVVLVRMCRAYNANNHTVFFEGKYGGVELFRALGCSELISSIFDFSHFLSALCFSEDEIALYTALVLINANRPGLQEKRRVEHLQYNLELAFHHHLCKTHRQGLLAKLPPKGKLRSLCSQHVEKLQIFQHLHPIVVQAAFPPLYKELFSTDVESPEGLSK
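In this cell-based reporter format, copper sulfate (700 uM final) drives Gal4–ROR gamma fusion expression from a metallothionein promoter in Drosophila Schneider cells; compounds preincubated 1 hr, reporter read after 20 hr at ambient temperature.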
SW480 rereplic = A quantitative high throughput screen for small molecules that induce DNA re-replication in SW480 colon adenocarcinoma cells; SW480 DNA re-replication, Hoechst DNA content imaging, 48 h; Potency, µM (doses to about 46.1 µM), inactives show at the top dose re-replication activation, usual class: activators; 340,000 tested, 1.8% active; AID 624297, 2012; further: potency means the concentration at half of the fitted maximal effect; % of control where 0% means no effect; nearly all actives have a fitted effect of over 55% in size
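Cells (250 per well) received 23 nL compound or DMSO by pin tool and were kept 48 hr at 37 C, 5% CO2. Nuclei were then stained with Hoechst for 40 min and scanned for DNA content.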
Chronic BCR inh = qHTS Assay to Find Inhibitors of Chronic Active B-Cell Receptor Signaling; ABC-DLBCL IkBa-CBG/CBR reporter, luminescence ratio, 4 h; Potency, µM (series often up to 46.1 µM), without a hit: top-dose activity change, negative = inhibition, actives largely listed as inhibitors; 340,000 tested, 0.05% active; AID 493014, 2011; active means well fitted inhibition curve with a large enough effect in the signal ratio, with a control signal flat, not every such curve was filed as active; inconclusive means small, poorly fitted or top-dose-only effect, or effect the other way, or a change in a side signal; the % refers to the signal ratio;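 further: potency means the concentration at half of the fitted maximal effect; plate controls were basal doxycycline-induced cells for no effect and cells given 10 µM MG132 for full effect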
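TMD8 human ABC-DLBCL cells with doxycycline-inducible IκBα–green luciferase fusion and unfused red luciferase, in 0.5% FBS medium; compounds up to 46 uM, 4 h at 37C. Green/red luminescence ratio, filter-overlap corrected, fitted to concentration-response curves.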
Gal4-VP16 FLuc = VP16 counterscreen qHTS for inhibitors of ROR gamma transcriptional activity; Drosophila S2 Gal4-VP16 UAS-luciferase, luminescence, 20 h; Potency, µM (doses to about 53.6 µM), without a hit: at the top dose activity, negative = inhibition, hits mostly inhibitors; 310,000 tested, 3.5% active; AID 2546, 2010;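 further: Gal4-VP16 expression switched on by copper sulfate through the metallothionein promoter; potency means the concentration at half of the fitted maximal effect; on the % scale 0 is the no-effect control and ±100 the full control effect; nearly all actives have a fitted effect of over 50% in size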
An asterisk follows results filed as active; ? = inconclusive; . = no result shown; [ ] = remark or other dose. This is a sample that favours compounds with a hit; in the whole collection about 8.3% have one here. Unless noted, the call rests on the fitted dose curve; in most records, active means well fitted curve in the direction sought with a large enough effect; inconclusive means small, poorly fitted or top-dose-only effect, or another doubt; inactive means no such curve, though single readings can be large; an effect the other way counts as inactive or inconclusive.

SMILES	MCF10A rerep	Giardia killer	RORgamma inh	SW480 rereplic	Chronic BCR inh	Gal4-VP16 FLuc
C/C(=N/Nc1nc(C)c(C)s1)c1cccc([N+](=O)[O-])c1	-4%	0	11µM*	15%	?	?
COc1cc(C(=O)NC2CCCNC2)cc(OC)c1OC (stereo not drawn)	.	.	0%	.	?	-1%
O=C(Nc1cccc(Cl)c1)C1C2C=CC3(O2)C1C(=O)N(CCCN1CCCCC1)C3C(=O)NC1CCCCC1 (stereo not drawn)	-18%	?	0%	-14%	-7%	-3%
CC(C)C(NC(=O)OCc1ccccc1)C(=O)NCc1ccc(C(=O)O)cc1 (stereo not drawn)	0%	12	-34%	-48%	-4%	0%
CCOC(=O)/C=C/S(=O)(=O)c1ccc(NC(C)=O)cc1	2.3µM*	-11	3.5µM*	2.6µM*	?	3.5µM*
Cc1cc(OC(=O)c2cc(Br)ccc2Cl)c([N+](=O)[O-])c(=O)[nH]1	1%	0	-21%	-10%	-10%	?
COc1ccc(C(=O)Nc2nc(CC(=O)NCc3ccc(F)cc3)cs2)cc1	11%	-23	.	4%	-3%	.
O=C(O)CN1C(=O)C2(OCCO2)c2cc(Br)ccc21	-2%	-9	.	0%	.	.
Cc1nc(NC(=O)CSc2nc3cccnc3n2Cc2ccccc2)sc1C	23µM*	1	13µM*	13%	-1%	?
Cc1ccc(N=Nc2ccc(O)c(/C=N\NC(=O)c3ccc(N)cc3)c2)cc1C	0%	3	3.2µM*	3.7µM*	?	2.2µM*
O=C(NC1CC1)C1=C[C@@H](c2ccc(Br)cc2)C[C@@H](OCc2ccc(CO)cc2)O1	1%	-19	29%	-12%[9.22 µM]	-1%	-13%
O=C(Nc1ccc(Cl)cc1)Nc1nnc(CSCc2ccccc2)s1	2%	14	5%	0%	12%	-1%
Cc1cc(NC2=CC(=O)C(=O)c3ccccc32)no1	13µM*	10	.	?	.	.
O=C(Cc1ccccc1)NCC(=O)N/N=C/c1ccc([N+](=O)[O-])s1	5%	-22	-34%	15µM*	?	-22%
COc1ccc(Br)cc1C(=O)CCC(=O)OCC(=O)Nc1cc(C(N)=O)cc(C(N)=O)c1	-18%	-2	.	?	-3%	.
c1ccc2c(c1)Cc1cc(CN3CCOCC3)ccc1-2	21%	-13	-6%	-1%	?	7%
COc1ccc(-c2ccc3c(N)c(C(=O)c4ccc(OC)c(OC)c4)sc3n2)cc1	?	7	7%	?	-7%	?
Cc1ccccc1OCC(=O)N/N=C/c1ccc(N2CCOCC2)o1	?	-19	14µM*	?	?	6.3µM*
CN(C)S(=O)(=O)c1cccc(NC(=S)Nc2cccc3cnccc23)c1	21µM*	6	?	?	?	?
C[C@]12C=C[C@H](O)CC1=CCC1C2CC[C@@]2(C)C1CCC21OCCO1 (stereo partly drawn)	21µM*	-19	.	?	-26%	.
O=C(/C=C/c1ccccc1)N1CCCC1CO (stereo not drawn)	.	.	3%[10 µM]	.	.	-4%[10 µM]
Cc1ccc(OCCNC(=O)c2cc(C3CC3)nc3c2cnn3C(C)C)cc1	?	33	.	-10%	?	.
CN(C(=O)COC(=O)C1CCN(S(=O)(=O)c2c(Cl)cccc2Cl)CC1)C1CCCCC1	?	-2	.	3.7µM*	7%	.
CC(C)CN(CCCNC(=O)CN1C(=O)COc2ccc(S(=O)(=O)N3CCOCC3)cc21)CC(C)C	-14%	10	-14%	9%	?	-5%
Cc1c(C(=O)N(C)Cc2ccc(OC(F)F)cc2)oc2ccccc12	?	3	19%	-85%	-5%	-6%
SMILES	MCF10A rerep	Giardia killer	RORgamma inh	SW480 rereplic	Chronic BCR inh	Gal4-VP16 FLuc
COc1cc(/C=N/Nc2ccc(C(=O)O)cc2)ccc1O	-1%	-3	2.8µM*	-4%	?	2.2µM*
COc1nc(-c2cnccn2)sc1C	-2%	-3	-11%	1%	-9%	-6%
O=C(N/N=C/c1cccs1)c1ccc2ccccc2c1	23µM*	-1	4µM*	?	?	5.6µM*
Cc1sc2nc(SCC(=O)N3CC(C)OC(C)C3)n(C)c(=O)c2c1C (stereo not drawn)	-1%	4	58%	3%	1%	4%
CCc1ccc2[nH]c(O)c(N=NC3=NC(=O)CS3)c2c1	8%	22	-20%	-16%	?	11%
COC(=O)CCCCC(=O)OC	-14%	-25	-2%	-46%	1%	-9%
Cc1c(N(C(=O)c2ccccn2)C2(C(=O)NC3CCCCC3)CCCCC2)c(=O)n(-c2ccccc2)n1C	3%	0	9%	?	3%	2%[10 µM]
Cc1ccc(C(=O)NC(=S)Nc2ccccc2N2CCOCC2)cc1C	32%	12	4.5µM*	?	1%	7.9µM*
CCOC(=O)c1c(CC(C)C)csc1/N=C/C1C(=O)CCCC1=O	?	-12	19%	16µM*	?	21%
Cc1ccc(C(=O)NC(C#N)=C(Cl)Cl)cc1	9.2µM*	-8	8.9µM*	?	?	10µM*
C=CCNC(=S)N/N=C/c1cn(-c2ccccc2)nc1-c1ccc(OC)cc1	?	6	0.71µM*	1%	?	1.3µM*
C/C(=N\NC(=S)Nc1c(C)cccc1C)c1ccc(OC(F)F)cc1	?	-15	3.2µM*	?	?	5.6µM*
Cn1c(N)c(C(=O)N/N=C/c2ccccc2)sc1=S	23µM*	-7	15%	?	1%	-13%
C=CCn1c(=O)c(C(=O)NCCc2ccccc2)c(O)c2ccccc21	7%	5	14µM*	-7%	12%	?
O=C(N/N=C/c1cc([N+](=O)[O-])ccc1O)C1CC1	?	-23	1.8µM*	-3%	-4%	7.9µM*
CC(C)(C)C(=O)NC(=S)N1CCc2ccccc21	10%	-15	5µM*	?	-6%	?
O=C(Cn1cnc2sc3c(c2c1=O)CCCC3)NCC(=O)Nc1c(F)cc(F)cc1Br	-1%	-6	-2%	-18%	-1%	1%
CSc1nsc(/C=C/Nc2cccc(Cl)c2)c1C#N	9.2µM*	-27	4%	19%	.	11%
O=C(NC(=S)Nc1ccccc1Cl)C1CC1	12%	-15	?	4%	?	11µM*
CC1CCN(C(=O)Cn2c(=O)n(CCCC(=O)NCc3ccco3)c(=O)c3sccc32)CC1	?	-1	2%	?	0%	-7%
